Measurements from PubChem BioAssay (NCATS).
Records with an inconclusive call do not appear. Values without a mark were called inactive. The source made the active and inactive calls. The call rests on the fitted dose curve; in most records, active means well fitted cell-killing curve with a large enough effect; inconclusive means small, poorly fitted or top-dose-only effect; inactive means flat fitted curve, though single readings scatter.

assay: Quantitative highthroughput screen to assess conditional lethalithy of NOMO1 cells grown in RPMI1640 with dialyzed fetal bovine serum (RPMI+ds) (AID 1963877); settings: NOMO1 in RPMI+dialyzed FBS viability, ATP luminescence, 48 h; series mostly up to 45.8 µM; viability: at the top concentration; further: nearly all actives have a fitted effect of over 30% in size
Description: Assay Provider: Jason Cantor Ph.D.
Department of Biochemistry
University of Wisconsin-Madison, Madison, WI, USA
Chemical screening studies have identified drug sensitivities across hundreds of cancer cell lines but most putative therapeutics fail to translate. Discovery and development of drug candidates in models that more accurately reflect nutrient levels in human blood is a major challenge. Here we performed high-throughput screens in conventional versus Human Plasma-Like Medium (HPLM) to identify compounds that were "missed" when screening using the artificial culture condition. Sets of conditional anticancer compounds spanned phases of clinical development and included non-oncology drugs were assessed. […] We also traced conditional phenotypes for several chemotherapeutics to availability of HPLM-specific metabolites and confirmed others for compounds whose reported targets are encoded by nonessential genes. Our findings establish generalizable strategies for exploiting conditional lethality in HPLM to reveal therapeutic candidates and mechanisms of action in cancer cells.
Described herein are the results of each viability screens against three cell lines: NOMO1 (an acute myeloid leukemia cell line); P12-Ichikawa (a T-cell acute lymphoblastic leukemia); and SEM (a B-cell ALL). Each assay was screened using 3 different cell culture media: homemade human plasma-Like medium with 10% dialyzed fetal bovine serum (HPLM+ds); RPMI1640 with 10% untreated FBS and 5mM glucose (RPMI+s); and RPMI1640 with 10% dialyzed fetal bovine serum and 5 mM glucose (RPMI+ds).
PROTOCOL TABLE (as described by Inglese J, Shamu CE and Guy RK. 2007)
SEQUENCE No. (e.g., 1, 2, 3, etc.); […] (e.g., Cells, Incubation, Reagent, etc.); VALUE and DESCRIPTION.
1; Cells; 5 uL; white, solid bottom 1536-well Greiner assay plate.
2; Compounds; 23 nL; Kalypsis pin tool (Wako USA) equipped with a 1536-well pin head to transfer to the assay plates.
3; Incubation; 48 hours; 37C incubation.
4; Reagent; 3 uL; CellTiter Glo (Promega).
5; Incubation; 5 min, room temperature
6; Detection; Luminescence, Viewlux PerkinElmer.
NOTES (numbers refer to Sequence numbers above)
1. Briefly, 5 ul of cell reagent was dispensed using a Multidrop Combi Dispenser. The NOMO1 and SEM cells were plated at 500 cells/well and the P12-Ichikawa line at 1000 cells/well.
2. After seeding the cells, 23 nL of MIPE 4.1 library compounds (in DMSO) were added to each plate using a Kalypsys 1536 Pintool dispenser. Bortezomib at final concentration of […] and DMSO were added to each plate as positive and negative controls respectively. For each screen, MIPE 4.1 compounds were added over an eleven-point concentration range […] in 3-fold dilutions.
3. Each plate was covered with a stainless steel gasketed lid to prevent evaporation and incubated for 48 hour at 37C, 95% relative humidity, and 5% CO2.
4-5. Three microliter CellTilter-GloTM luminescent substrate mix (Promega) reagent was added to the assay plate and incubated at room temperature for 5 min.
6. The luminescence signal was measured using a ViewLux (PerkinElmer) multiplate reader with a 2 second exposure time per plate. Data for each compound were normalized as percent viability such that measurements for DMSO and the empty well controls in each plate were defined as 100% and 0%, respectively.
Potency means the concentration at half of the fitted maximal effect.

Structure (SMILES) | viability | Potency
CC(C)(C)[N+]([O-])=Cc1ccc(S(=O)(=O)O)cc1S(=O)(=O)O | 98.3% | –
CCCCOc1c(C(=O)c2c(F)cc(C)cc2F)cnc2n[nH]cc12 | 96.1% | –
C[C@@H]1CCN(C(=O)CC#N)C[C@H]1N(C)c1ncnc2[nH]ccc12 | 99.8% | –
COc1ccc(-n2c(C)c([N+](=O)[O-])c3ccc(O)cc32)cc1 | 95.8% | –
COc1ccc(C=CC(=O)Nc2ccccc2C(=O)O)cc1OC | 84.7% | –
CN1CCN(C2=Nc3cc(Cl)ccc3Nc3ccccc32)CC1 | 76.3% | –
CCCNC(=O)Nc1ccc(Oc2ncnc3cc(OC)c(OC)cc23)cc1Cl | 90.5% | –
COCCCOc1cc(C[C@@H](C[C@H](N)[C@@H](O)C[C@H](C(=O)NCC(C)(C)C(N)=O)C(C)C)C(C)C)ccc1OC | 81.7% | –
CN(C)CCOc1ccc(-c2nc(-c3ccc4c(c3)CCC4=NO)c(-c3ccncc3)[nH]2)cc1 | – | 18.7 µM (active)
Cc1cc(-c2nnc3n2CCCCC3)c(C)n1-c1ccccc1 | 112% | –
CCN(CC)CCn1c(=O)c(Cc2ccc(OC)cc2)nc2ccccc21 | 91% | –
O=C(C=Cc1ccc(/C=C/C(=O)Nc2ccc(C3=NCCN3)cc2)cc1)Nc1ccc(C2=NCCN2)cc1 | 93.9% | –
Cc1c(-c2ccnn2C)cc(C(=O)NCc2ccc(S(C)(=O)=O)cn2)c(=O)n1-c1cccc(C(F)(F)F)c1 | 114% | –
CC(=O)Oc1ccccc1C(=O)O | 103% | –
CC(=O)N1CCN(c2ccc(OCc3nn(C)c(C)c3-c3cccc4c(CCCOc5cc(C)c(Cl)c(C)c5)c(C(=O)O)n(Cc5cccnc5)c34)cc2)CC1 | 94.3% | –
Cc1ccc(S(=O)(=O)N[C@@H](Cc2ccccc2)C(=O)CCl)cc1 | 78% | –
C[C@]12CC[C@@H]3c4ccc(O)cc4CC[C@H]3[C@H]1[C@@H](O)[C@@H](O)[C@H]2O | 99.1% | –
CC(C)c1ccc2c(c1)c(SC(C)(C)C)c(CC(C)(C)C(=O)O)n2Cc1ccc(Cl)cc1 | 97.9% | –
CCC[C@@H](NC(=O)[C@@H]1[C@H]2CCC[C@@H]2CN1C(=O)[C@@H](NC(=O)[C@@H](NC(=O)c1cnccn1)C1CCCCC1)C(C)(C)C)C(=O)C(=O)NC1CC1 | 88.4% | –
CN1CCN2c3ncccc3Cc3ccccc3C2C1 (stereo not given) | 102% | –

Structure (SMILES) | viability | Potency
CC(C)(C(=O)NCC(F)(F)C(F)(F)F)C(=O)N[C@@H]1C(=O)Nc2ccccc2-c2ccccc21 | – | 1.87 µM (active)
COCCCOc1ccnc(CS(=O)c2nc3ccccc3[nH]2)c1C (stereo not given) | 106% | –
O=C(NC1CCOCC1)c1ccc(-c2cc(-c3cn[nH]c3-c3ccccn3)ccn2)cc1 | 107% | –
Clc1ccccc1C(c1ccccc1)(c1ccccc1)n1ccnc1 | 80.7% | –
Cc1cnc(Nc2ccc(OCCN3CCCC3)cc2)nc1Nc1cccc(S(=O)(=O)NC(C)(C)C)c1 | 96.6% | –
COc1nc(N)nc2c1ncn2[C@@H]1O[C@H](CO)[C@@H](O)[C@@H]1O | 96.6% | –
CCC(=O)O[C@]1(C(=O)CO)CC[C@H]2[C@@H]3CCC4=CC(=O)CC[C@]4(C)[C@@H]3CC[C@@]21C | – | 10.5 µM (active)
CN1CC(=O)NC1=NC(=O)Nc1cccc(Cl)c1 | 88.1% | –
N[C@@]1(C(=O)O)CS(=O)(=O)[C@H]2[C@H](C(=O)O)[C@H]21 | 88.9% | –
CN(CC=CC#CC(C)(C)C)Cc1cccc2ccccc12 | 113% | –
O=C(CCCCCCC(=O)Nc1ccc([C@H]2O[C@@H](CSc3nc(-c4ccccc4)c(-c4ccccc4)o3)C[C@@H](c3ccc(CO)cc3)O2)cc1)NO | – | 9.35 µM (active)
C[C@@]12C(=O)OC(=O)[C@@]1(C)C1CCC2O1 | – | 7.43 µM (active)
COc1cc(CCc2cc(NC(=O)c3ccc(N4C[C@@H](C)N[C@@H](C)C4)cc3)n[nH]2)cc(OC)c1 | – | 18.7 µM (active)
O=c1n(CCCN2CCN(c3cccc(Cl)c3)CC2)nc2ccccn12 | 105% | –
CCN(CC)CC#CCOC(=O)C(O)(c1ccccc1)C1CCCCC1 (stereo not given) | 91.5% | –
C[C@]12C=CC(=O)C=C1CC[C@@H]1[C@@H]2C(=O)C[C@@]2(C)[C@H]1CC[C@]2(O)C(=O)CO | 96.1% [at 23.2 µM] | –
CC(C)(C)OC(=O)Nc1ccc(-c2cc(C(=O)NCCCCCCC(=O)NO)no2)cc1 | – | 9.35 µM (active)
CNC1[C@H](O)C(O[C@@H]2C(O)C(O[C@H]3O[C@H]([C@@H](C)NC)CC[C@H]3N)[C@@H](N)C[C@H]2N)OC[C@]1(C)O (stereo not given in full) | 93.6% | –
Cc1c(O)cccc1C(=O)N[C@@H](CSc1ccccc1)[C@H](O)CN1C[C@H]2CCCC[C@@H]2C[C@@H]1C(=O)NC(C)(C)C | 100% | –
COc1cc([C@@H]2c3cc4c(cc3[C@H](O)[C@H]3COC(=O)[C@@H]23)OCO4)cc(OC)c1OC | – | 0.526 µM (active)
